# Measured values reported in PubChem BioAssay AID1309 (The Scripps Research Institute Molecular Screening Center, 2008).
# Screen size: about 1,200 compounds; about 130 (11%) were called active. No stated cut-off is given here; in the data, active means activation above about 120%; inactive means the rest. Only a sample is shown.
# Experiment: activation of NF-kB-driven transcription – cell-based, counter-screen for STAT3 activator project (AID 1309);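 further: reporter induced by TNF-alpha stimulation; 100% = median of stimulated DMSO wells and 0% = no signal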
# Conditions: human cells, NF-kappaB reporter activation; at 5.7 µM; stronger effect = higher value
row,Structure (SMILES),activation (% of control)
1,COc1cc(NS(=O)(=O)c2ccc(N/C=C(\C=O)c3nc4cc(Cl)ccc4o3)cc2)nc(OC)n1,104% (inactive)
2,O=C(C1CCN(S(=O)(=O)Cc2ccccc2)CC1)N1CCCc2ccccc21,108% (inactive)
3,CSCCC(NC(=O)c1ccco1)C(=O)OCC(=O)Nc1ncc(Cl)c(C)c1Cl (stereo not drawn),97.1% (inactive)
4,Cn1cccc1C(=O)Nc1nccs1,111% (inactive)
5,C/C(=N\NC(=O)CNc1cccc2ccccc12)c1ccc(Br)s1,103% (inactive)
6,C=CCn1c(-c2ccccc2OCC)n[nH]c1=S,115% (inactive)
7,Cc1nc2ccccc2cc1O,98% (inactive)
8,COc1ccc(C2c3[nH]c4ccccc4c3CCN2CCCn2cccn2)cc1C (stereo not drawn),102% (inactive)
9,Cc1ccc(Nc2nc(-c3sc(NC(=O)c4ccccc4)nc3C)cs2)cc1,102% (inactive)
10,COc1ccc(Cl)cc1NC(=O)c1oc(C)nc1C,108% (inactive)
11,Cc1cccc(N(CC(=O)N=Nc2c(O)[nH]c3ccccc23)S(C)(=O)=O)c1C,103% (inactive)
12,COC(=O)c1[nH]c2ccccc2c1NS(=O)(=O)c1ccc(OC)cc1OC,104% (inactive)
13,COCCCNc1nc2c(-c3cccc(C(F)(F)F)c3)nnn2c2ccccc12,109% (inactive)
14,Oc1cccc(C2c3[nH]c4ccccc4c3CCN2Cc2cnn(-c3ccccc3)c2)c1 (stereo not drawn),105% (inactive)
15,CN1CCN(c2ccc([N+](=O)[O-])c(Sc3nc4ccccc4[nH]3)c2)CC1,102% (inactive)
16,Cc1ccc(OCc2nnc(SC3CCc4ccccc4C3=O)n2C)cc1 (stereo not drawn),111% (inactive)
17,CCCCC(=O)Nc1nc(C)c(-c2csc(Nc3ccc(Cl)cc3)n2)s1,101% (inactive)
18,CCOC(=O)c1c(-c2cccc(C)c2)csc1NC(=O)c1c(-c2ccccc2)noc1C,71.3% (inactive)
19,O=C(Nc1cc(C(F)(F)F)ccc1Cl)c1cc(C2CC2)on1,100% (inactive)
20,COc1ccccc1-c1nnc(NC(=O)c2ccc3ncsc3c2)o1,127% (active)
21,OC(COc1ccc2ccccc2c1)CN1CCOCC1 (stereo not drawn),107% (inactive)
22,N#Cc1c(C(F)(F)F)cc(-c2ccc(Cl)cc2)nc1SCC(=O)O,107% (inactive)
23,COc1ccccc1C1C2=C(COC2=O)Nc2cc3c(cc21)OCO3 (stereo not drawn),166% (active)
24,c1ccc(-c2cn3c(n2)CCc2ccc4cccnc4c2-3)cc1,106% (inactive)

row,Structure (SMILES),activation (% of control)
1,O=C1CCCN1CCCNc1ncnc2c1[nH]c1ccccc12,100% (inactive)
2,CCNCc1cc2cc(C)ccc2[nH]c1=O,101% (inactive)
3,Cc1ccc(C2=NN(C)c3nc4ccccc4n3C2)cc1,112% (inactive)
4,Cc1cccc(C(=O)Nc2nnc(Cc3c[nH]c4ccccc34)s2)c1,101% (inactive)
5,Oc1cccc2ccc(/C=C/c3ccc(Br)s3)nc12,122% (active)
6,CCOC(=O)C1CCN(c2ncnc3c2oc2ccc(Br)cc23)CC1,102% (inactive)
7,Cc1csc2ncc(C(=O)N(Cc3ccccc3)c3ccccn3)c(=O)n12,103% (inactive)
8,Fc1ccc2nc(-c3ccccc3)nc(SCc3nnc(-c4ccccc4)o3)c2c1,106% (inactive)
9,COc1ccc(-c2c3c(=O)n(C)c(=O)n(C)c3cn2-c2cccc(OC)c2)cc1,103% (inactive)
10,CSc1nc(N(C)NC(=O)c2cccc(C)c2)c2ccccc2n1,159% (active)
11,CCSc1nnc(-c2cc3c(s2)-c2ccccc2CC3)o1,118% (inactive)
12,COc1ccc([N+](=O)[O-])cc1C1NN=C(c2cccc3ccccc23)S1 (stereo not drawn),114% (inactive)
13,CC(C)CNC(=O)COC(=O)/C=C/c1ccccc1[N+](=O)[O-],97.8% (inactive)
14,Cc1cccc(C(=O)N2CCc3c([nH]c4ccccc34)C2CC(C)C)n1 (stereo not drawn),110% (inactive)
15,CCOC(=O)CN(C)Cc1c[nH]c2ccccc12,105% (inactive)
16,CSc1nc2sc3c(c2c(=O)[nH]1)CCc1ccccc1-3,108% (inactive)
17,COc1ccc(NC(=O)ON=C2c3ccccc3-c3ccccc32)cc1,108% (inactive)
18,O=c1[nH]c(CSc2ncc(-c3ccc(F)cc3)n2Cc2ccco2)nc2ccccc12,107% (inactive)
19,COc1cccc(/C=C(/CC(=O)Nc2ccc(N3CCOCC3)cc2)c2nc3ccccc3s2)c1,114% (inactive)
20,COC(=O)c1[nH]c2cccc(C)c2c1NC(=O)CN1CCCc2ccccc21,96.7% (inactive)
21,Cc1ccc(NC(=O)c2cc([N+](=O)[O-])ccc2Cl)c(O)c1,107% (inactive)
22,N#Cc1ccccc1NC(=O)COc1c(Br)cc(Br)c2cccnc12,107% (inactive)
23,O=C(O)CS/C(=C\c1ccc(F)cc1)c1nc2ccccc2s1,116% (inactive)
24,COC(=O)c1[nH]c2ccccc2c1NC(=O)CN1CCCc2ccccc21,106% (inactive)
